Reference: the supplement of paper PMC3334620
Over roughly 33,000 sequences, “E-score (-0.5 to 0.5)” has its median near -0.012; the highest 2% begin near 0.27. The list comes from a sample in which the highest values are over-represented; it also holds similar and randomly drawn sequences.

Target: T1, Vhr1 (UniProt P40522)
T1 sequence: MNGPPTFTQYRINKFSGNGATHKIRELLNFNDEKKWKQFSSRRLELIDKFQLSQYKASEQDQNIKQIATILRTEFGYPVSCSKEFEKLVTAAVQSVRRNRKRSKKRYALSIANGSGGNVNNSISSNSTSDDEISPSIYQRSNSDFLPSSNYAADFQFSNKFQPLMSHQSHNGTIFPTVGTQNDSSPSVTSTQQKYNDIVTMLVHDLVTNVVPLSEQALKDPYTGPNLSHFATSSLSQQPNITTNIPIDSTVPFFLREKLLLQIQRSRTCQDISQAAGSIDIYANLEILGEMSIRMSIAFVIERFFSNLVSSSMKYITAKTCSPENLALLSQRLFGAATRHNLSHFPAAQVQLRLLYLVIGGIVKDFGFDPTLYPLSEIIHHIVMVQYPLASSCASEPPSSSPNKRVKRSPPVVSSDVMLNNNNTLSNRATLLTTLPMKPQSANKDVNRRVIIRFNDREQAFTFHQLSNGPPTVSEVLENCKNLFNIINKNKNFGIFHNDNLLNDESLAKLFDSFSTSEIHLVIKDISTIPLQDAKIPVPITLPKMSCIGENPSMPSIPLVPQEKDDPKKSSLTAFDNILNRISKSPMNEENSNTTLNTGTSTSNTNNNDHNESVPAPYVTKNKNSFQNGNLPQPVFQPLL
Assay: PBM E-score (8-mer binding enrichment) (E-score (-0.5 to 0.5)); higher = stronger / more preferred TF binding
Conditions: protein concentration: 200 nM; construct: GST-full length
In short: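 E-scores (a modified Wilcoxon-Mann-Whitney statistic) were assigned by the Universal PBM Analysis Suite to every ungapped eight-base word pooled with its reverse complement. The input came from universal all-10-mer Agilent arrays made double-stranded by primer extension and probed with GST-tagged yeast transcription factors at about 100-200 nM. Fluorescent anti-GST detected bound protein, and masliner normalised the scans.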

Sequence | PBM E-score
CTATCGGA | -0.237
CTCTCCAG | -0.232
CGTTTTTC | -0.141
GACGAGTC | 0.276
ACGGTCAC | -0.0582
CTGATGGC | 0.0804
GCGTGTGA | 0.104
TCGAGTAA | 0.0538
AGCCCTAC | -0.108
CCGCGAAG | 0.039
GAAAGTTC | -0.349
ACGACTAC | 0.209
CAAACGAG | 0.0174
ACTATGAC | 0.286
AAGCTCCG | -0.173
CAGTACCG | 0.0537
CCAGAGCG | -0.145
AGACCTGC | -0.147
CCATTCGC | 0.109
CCTCACCC | 0.0394
AGTATGAA | 0.203
ACCAACAA | 0.359
ATATCTTC | 0.11
CCGTGTTC | 0.271
AGGATGAG | 0.225

Sequence | PBM E-score
ATTCACCC | 0.135
AGGAGTGA | 0.00535
GAGGTTGC | -0.0739
GCGTGGCA | -0.22
GGTCGCAC | 0.0284
AAAAGCGC | -0.137
GGGATGAA | -0.00977
CGTCATAA | 0.016
AGGTTGAA | -0.127
ACAGTGGA | -0.0091
CACCCTGA | 0.245
ATCACTCA | 0.234
GGAGTGCA | 0.14
CTACTATA | 0.168
ACTATATC | 0.198
GGTGACCA | -0.0328
AGATGACC | -0.0573
AGAATTAA | -0.301
AGAGTCAC | 0.43
CCAATGAC | 0.285
CGGCCTCA | 0.024
GCCCCACC | 0.265
GAAAATTC | -0.274
CCAAGTCG | 0.00863
CGAAACCC | -0.0543

Sequence | PBM E-score
AGGACTGG | 0.113
CAGTTACG | -0.125
CCGAATCA | 0.288
CGAGCAGA | 0.0217
CATTCGCG | 0.279
CGTATACG | 0.107
GAGGTTGA | -0.131
AATGACGC | 0.00169
CATCTATA | 0.0881
CTTAGTCC | 0.0119
CCGCGCGC | 0.258
ACACACCG | 0.223
CATCACCA | 0.167
CAGATCAG | -0.112
TCTCCACA | -0.0495
GTGACTTA | 0.259
GTGACTGA | 0.384
GACTCCGA | 0.428
CCATAGGC | -0.172
ATTATTGC | -0.0063
ACGCGCGC | 0.107
CATGGACC | -0.0938
CACCTGCA | 0.0182
CCCCTCCC | 0.171
GCGACTCA | 0.477

Sequence | PBM E-score
AGTGAGTA | 0.192
AGCACAGG | 0.00375
TGACTAAA | 0.326
CTGGGTCA | 0.11
TCCCACCA | -0.112
AAGCTTCC | -0.37
GTCTGTGA | 0.235
ATGTGTGC | 0.12
AATGGCTC | 0.137
AAGCTGGC | -0.163
AACCAGAC | -0.00075
AGTCGAGA | 0.0118
CTGGAGAC | 0.0265
GATTGGGC | -0.102
CCCGGACG | -0.133
GCTAGTCC | -0.158
CTGACCCA | 0.0712
CGCTCACA | 0.137
AACTATAC | 0.114
ACCCACAG | 0.157
CTTTAGAA | -0.238
TTAGTCAA | 0.168
ACACTATA | 0.152
ACGCCCCA | 0.112
CGTCACAC | -0.021

Sequence | PBM E-score
TGAGTCAA | 0.419
AGATGGGC | -0.0228
TACGTTGA | 0.0682
AGTCACAA | 0.391
CGGCAGCA | -0.0628
AATCTCTC | -0.0867
CGTAATTA | -0.128
GACTACTA | 0.328
ACTACACA | 0.327
TATGGAGA | -0.137
CAATCATC | 0.284
ATGTCTAG | 0.12
TACTACTA | 0.208
AGCCGCGG | 0.178
ACTCACAC | 0.39
GCAGCCCA | 0.0376
CATCAACG | 0.131
CAGATTCA | -0.232
AGGTATGA | 0.163
AGGAGTCA | 0.479
AATGAGTG | 0.157
ACCTATAG | -0.144
CCCCCAGC | -0.15
TATACTGA | 0.309
AGGATGAA | -0.0977

Sequence | PBM E-score
ACAGTATA | 0.11
ACGAGTTG | 0.0198
GCATTCCA | -0.177
CATAATCC | 0.105
CCGTCACA | -0.0936
CGGCTAAC | -0.0152
CCGGAGTA | 0.0674
GTCACGCA | 0.0821
GGGCTTCA | -0.00484
CGTCACTC | -0.0595
ACTCGCTG | 0.0751
AGGGTTGC | -0.068
CAGACTAC | 0.136
GACACCTC | 0.0308
CGGACTCA | 0.381
ATACTGCA | 0.234
GGCGACTA | 0.212
AATGCGCG | 0.193
GACTCCAC | 0.346
CGAATCAC | 0.331
ACTCGACG | 0.269
AGATGGGG | -0.00259
AATTGAGT | 0.272
AAGTTGTG | -0.00706
CGTCATTC | 0.177

Sequence | PBM E-score
ACAATCAC | 0.275
ACTCATTG | 0.196
ACTCCGAC | 0.332
CCTAGTCC | -0.0886
CGACTAAC | 0.303
ACGTGACA | -0.197
GGAGTCAA | 0.354
AATGGGTA | 0.0928
CAAGGGCA | -0.168
TCGACTCA | 0.349
CAAGAGTC | 0.296
TACTAACA | 0.145
GTACAAAA | -0.0126
ACAGTCAA | 0.0811
GTTGAGTA | 0.147
CTCTAGCC | -0.167
CTAGTCGC | 0.0967
ATAGCTCA | 0.0225
ACGGGTGA | 0.117
CTAAGAAA | -0.112
ATGTCTCA | 0.297
AACCCGCC | 0.136
